Potency and outcome data for 8 molecules are collected here from PubChem BioAssay (NCATS).

Structures are written as SMILES. Results filed as inconclusive are left out. Calls of active or inactive are those of the source. Unless noted, calls follow the shape of the dose curve; as a rule, active = well fitted curve in the direction sought with a large enough effect; inconclusive = small, poorly fitted or top-dose-only effect, or another doubt; inactive = no such curve, though single readings can be large; an effect the other way counts as inactive or inconclusive.

A short description of assay [1]: qHTS assay for measurement of the activity of small molecule inhibitors on Zika virus induced Caspase-3 activity in human iPSC derived neural progenitor cells (hNPCs) (AID 1224857). Also: nearly all actives have a fitted effect of over 65% in size. Also: potency is read from the fitted curve at half-maximal effect. Summed up: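 hNPCs seeded 350 cells/well, cultured 16–20 h; compounds added 1 h before ZIKV (2 FFU/cell), 37 C 6 h. Caspase-Glo 3/7 luminescence after 30 min RT; % inhibition from induction scaled to uninfected (0%) and infected (100%) wells.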
In general terms: In qHTS, concentration-response curves come from the screen itself.

Assay [2] in a line: qHTS assay for measurement of the activity of small molecule inhibitors on Zika virus induced Caspase-3 activity in human astrocytoma cells (AID 1224859). Also: potency is read from the fitted curve at half-maximal effect. Summed up:
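Luminescence read-out (Caspase-Glo 3/7, 30 min RT) of caspase activity in SNB-19 cells infected 6 h with ZIKV, 2 FFU/cell, after 1 h compound pretreatment; % inhibition from induction normalised to uninfected (0%) and infected (100%) wells.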

A short description of assay [3]: Natriuretic polypeptide receptor (hNpr1) antagonism - Pilot counterscreen GloSensor control cell line (AID 1347045; calls by dose curve; also: potency is read from the fitted curve at half-maximal effect). Summed up: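 HEK293 cGMP-sensor cells; 2% GloSensor reagent 2 h RT; LOPAC compounds in 1:5 titrations 30-50 min; 50 uM SNP 20 min; luminescence pre-read and post-read.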
In general terms: The purpose of a counterscreen is to sort out artefacts and off-target activity.

Assay [4] concerns the target Atrial natriuretic peptide receptor 2 (Homo sapiens) (UniProt P20594). As to the kind of experiment: Natriuretic polypeptide receptor (hNpr2) antagonism - Pilot subtype selectivity assay (AID 1347050; calls by dose curve; also: potency is read from the fitted curve at half-maximal effect). Put shortly: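 Antagonist mode: compounds (LOPAC1280, seven 1:5 dilutions) added 30 min before 1 nM hNppC stimulation of hNpr2-HEK293 cGMP-sensor cells; luminescence read before and 20 min after agonist at ambient temperature.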

A short description of assay [5]: NS1 protein of Zika virus - qHTS assay to identify small molecule inhibitors in human HEK 293 cells (AID 1347053). Also: series mostly up to about 46 µM; nearly all actives have a fitted effect of over 55% in size. Summed up:
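Readout was TR-FRET using paired anti-NS1 antibodies after 24 h infection of HEK 293 cells with ZIKV MR766 (MOI = 0.5). Compound preceded virus by 1 h; reduced signal reflects lower NS1 expression.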

The target in assay [6] is T1, Tyrosine-protein phosphatase non-receptor type substrate 1 (Homo sapiens) + Leukocyte surface antigen CD47 (Homo sapiens) (UniProt P78324+Q08722). The assay can be described thus: CD47-SIRPalpha protein protein interaction - HTRF assay qHTS validation (AID 1347058; active = well fitted curve in the direction sought with a large enough effect in the signal ratio, not every such curve was filed as active; the % refers to the signal ratio; also: series mostly up to about 38 µM). Put shortly: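 Soluble extracellular domains (6His-CD47, Avi-tag-biotinylated SIRPalpha) in PBS pH 7.4 with 0.05% IGEPAL CA-630. Compounds were preincubated 30 min at RT with CD47 and anti-His-Eu, then SIRPalpha and SAV-XL665 were added. TR-FRET 665/615 ratio.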
T1 sequence (P78324 whole entry, looked up, the tested form may be a part): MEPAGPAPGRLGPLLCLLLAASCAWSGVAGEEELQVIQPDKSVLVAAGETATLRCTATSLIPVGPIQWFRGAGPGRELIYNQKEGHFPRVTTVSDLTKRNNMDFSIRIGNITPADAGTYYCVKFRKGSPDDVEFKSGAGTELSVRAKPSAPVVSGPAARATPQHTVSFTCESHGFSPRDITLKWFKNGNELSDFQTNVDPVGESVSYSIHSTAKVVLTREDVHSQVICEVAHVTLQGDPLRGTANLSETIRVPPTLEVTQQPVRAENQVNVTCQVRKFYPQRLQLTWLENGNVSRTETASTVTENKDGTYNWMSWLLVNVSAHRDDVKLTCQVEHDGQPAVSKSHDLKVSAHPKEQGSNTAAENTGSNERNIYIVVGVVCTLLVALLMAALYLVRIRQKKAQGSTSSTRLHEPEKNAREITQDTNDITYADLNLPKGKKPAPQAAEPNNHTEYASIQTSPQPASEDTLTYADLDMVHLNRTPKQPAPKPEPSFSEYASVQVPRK
T1 sequence (Q08722 whole entry, looked up, the tested form may be a part): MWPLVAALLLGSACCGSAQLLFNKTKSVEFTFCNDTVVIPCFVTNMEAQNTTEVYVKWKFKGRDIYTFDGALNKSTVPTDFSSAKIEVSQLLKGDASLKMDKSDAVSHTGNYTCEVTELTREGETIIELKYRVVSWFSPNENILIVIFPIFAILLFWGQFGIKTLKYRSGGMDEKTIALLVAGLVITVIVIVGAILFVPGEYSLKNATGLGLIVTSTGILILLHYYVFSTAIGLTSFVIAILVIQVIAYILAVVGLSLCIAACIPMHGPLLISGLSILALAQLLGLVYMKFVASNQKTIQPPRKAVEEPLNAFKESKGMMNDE
Background: Time-resolved FRET reads energy transfer from a long-lived donor to a nearby acceptor.

The target of assay [7] is T1, Tyrosine-protein phosphatase non-receptor type substrate 1 (Homo sapiens) + Leukocyte surface antigen CD47 (Homo sapiens). The assay can be described thus: CD47-SIRPalpha protein protein interaction - Alpha assay qHTS validation (AID 1347059).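 Also: bead proximity luminescence from CD47 binding SIRPalpha after compound preincubation with SIRPalpha.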 Summed up: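 AlphaScreen signal between CD47-His (12.5 nM) and biotin-SIRPalpha (25 nM) soluble extracellular domains, bead-captured via Ni-NTA and streptavidin. Compounds, in 7-point titrations, met SIRPalpha 30 min before CD47; PBS pH 7.4 with 0.05% IGEPAL.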

For assay [8], the target named is Parathyroid hormone/parathyroid hormone-related peptide receptor (Homo sapiens) (UniProt Q03431). The assay can be described thus: qHTS for PTHR1 Agonists: Optimization Screen against the NCGC LOPAC library (AID 1347079).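 Also: GloSensor cAMP luminescence in HEK-293 GP2 cells expressing human PTHR1 with IBMX.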 Summed up:
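Signal increase flags agonism. GP2 cells, derived from HEK-293, express human PTHR1 and a GloSensor cAMP construct.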

Assay [9] has as its target N-terminal Xaa-Pro-Lys N-methyltransferase 1 (Homo sapiens) (UniProt Q9BV86). The assay can be described thus: qHTS Assay for Inhibitors of N-terminal methyltransferase 1 (NTMT1): LOPAC validation of the NTMT1 SAHH-coupled ThioGlo3 Assay (AID 1347143).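 Also: SAH from peptide methylation measured as thiol fluorescence via SAHH coupling and ThioGlo3; nearly all actives have a fitted effect of over 70% in size.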 Also: potency is read from the fitted curve at half-maximal effect. Put shortly: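 NTMT1 125nM + cpds (various conc.), 1 min RT; add SAM 100uM/SAHH 10uM/ThioGlo3 15uM (addition mix). SAHH-coupled thiol detection, Ex340/Em450, t0 and 30 min RT; signal normalized to background. LOPAC 1280-cpd pilot.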

Assay [10] concerns Zika virus NS2B-NS3 protease (unlinked). As to the kind of experiment: Optimization of GU AMC qHTS for Zika virus inhibitors: Unlinked NS2B-NS3 protease assay (AID 1347151). Also: nearly all actives have a fitted effect of over 80% in size. Also: potency is read from the fitted curve at half-maximal effect. Put shortly: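 Noncovalent NS2B hydrophilic domain–NS3 protease complex (25 nM final) in 10 mM Tris-HCl pH 8.0, 0.01% Tween 20; AMC substrate, room temperature 15 min (~20% conversion); fluorescence change normalized, 4-parameter Hill fit.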

Assay [11] has as its target T1, Tyrosine-protein phosphatase non-receptor type substrate 1 (Homo sapiens) + Leukocyte surface antigen CD47 (Homo sapiens). As to the kind of experiment: CD47-SIRPalpha protein protein interaction - LANCE assay qHTS validation (AID 1347057; active = well fitted curve in the direction sought with a large enough effect in the signal ratio, with a control signal flat, not every such curve was filed as active; the % refers to the signal ratio; also: series mostly up to about 38 µM). Summed up: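 Inhibition of soluble CD47/SIRPalpha ectodomain association by titrated compounds, measured as 665/615 nm time-resolved FRET ratio after sequential 30 min room-temperature incubations.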

Another assay deals with Furin (Homo sapiens) (UniProt P09958). As to the kind of experiment: Furin counterscreen qHTS for Zika virus inhibitors (AID 1347149).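 Also: purified recombinant full-length human furin enzyme at 5 nM; fluorescence gain from furin cutting a BOC-RVRR-AMC peptide substrate over 15 min; top concentration of the series differs between compounds; nearly all actives have a fitted effect of over 70% in size.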 Put shortly:
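Counterscreen measures cleavage of 2 microM BOC-RVRR-AMC, below its ~15 microM Km, by 5 nM full-length human furin at pH 7.0 after a 15-min compound preincubation. Inhibition derives from the 15-min fluorescence increase at 37C.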

Assay [12] concerns Zika virus NS2B-NS3 protease (linked construct). As to the kind of experiment: Confirmatory screen NINDS AMC qHTS for Zika virus inhibitors (AID 1347152).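 Also: AMC fluorescence gain from cleaved Bz-Nle-KRR-AMC substrate over 15 min; top concentration of the series differs between compounds; nearly all actives have a fitted effect of over 70% in size.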 Put shortly: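 Linked NS2B-NS3 protease, 1 nM, in 10 mM Tris-HCl pH 8.0, 0.01% Tween 20; compounds preincubated 15 min at room temperature. Nle-KRR-AMC 10 microM (Km 18.3 µM); 15-min fluorescence change (340/450 nm) fitted to 4-parameter Hill.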

Assay [13] relates to Zika virus NS2B-NS3 protease (unlinked complex). The assay can be described thus: Confirmatory screen GU AMC qHTS for Zika virus inhibitors (AID 1347153). Also: nearly all actives have a fitted effect of over 70% in size. Put shortly:
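Unlinked NS2B-NS3 complex (25 nM) in 10 mM Tris-HCl pH 8.0, 0.01% Tween 20 preincubated 15 min with compound, then 10 microM Bz-Nle-KRR-AMC (Km 18.3 µM). Fluorescence change over 15 min, normalized, Hill-fitted.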

Assay [14] has as its target Atrial natriuretic peptide receptor 1 (Homo sapiens) (UniProt P16066). The assay can be described thus: Natriuretic polypeptide receptor (hNpr1) antagonism - Pilot screen (AID 1347049; calls by dose curve;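 also: HEK293 cells with hNpr1 and GloSensor cGMP luciferase stimulated by 0.1 nM hNppA; agonist-evoked cGMP luminescence read 20 min after hNppA addition; series mostly up to about 58 µM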). Summed up: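 Receptor antagonism read as cGMP-dependent luminescence in hNpr1/pGS-40F HEK293 cells: pre-read after 30 min compound exposure, post-read 20 min after hNppA agonist at 0.1 nM final, all at room temperature, protected from light; A-71915 titration as control.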

Chain of Atrial natriuretic peptide receptor 2 (Homo sapiens) (P20594 whole entry, looked up): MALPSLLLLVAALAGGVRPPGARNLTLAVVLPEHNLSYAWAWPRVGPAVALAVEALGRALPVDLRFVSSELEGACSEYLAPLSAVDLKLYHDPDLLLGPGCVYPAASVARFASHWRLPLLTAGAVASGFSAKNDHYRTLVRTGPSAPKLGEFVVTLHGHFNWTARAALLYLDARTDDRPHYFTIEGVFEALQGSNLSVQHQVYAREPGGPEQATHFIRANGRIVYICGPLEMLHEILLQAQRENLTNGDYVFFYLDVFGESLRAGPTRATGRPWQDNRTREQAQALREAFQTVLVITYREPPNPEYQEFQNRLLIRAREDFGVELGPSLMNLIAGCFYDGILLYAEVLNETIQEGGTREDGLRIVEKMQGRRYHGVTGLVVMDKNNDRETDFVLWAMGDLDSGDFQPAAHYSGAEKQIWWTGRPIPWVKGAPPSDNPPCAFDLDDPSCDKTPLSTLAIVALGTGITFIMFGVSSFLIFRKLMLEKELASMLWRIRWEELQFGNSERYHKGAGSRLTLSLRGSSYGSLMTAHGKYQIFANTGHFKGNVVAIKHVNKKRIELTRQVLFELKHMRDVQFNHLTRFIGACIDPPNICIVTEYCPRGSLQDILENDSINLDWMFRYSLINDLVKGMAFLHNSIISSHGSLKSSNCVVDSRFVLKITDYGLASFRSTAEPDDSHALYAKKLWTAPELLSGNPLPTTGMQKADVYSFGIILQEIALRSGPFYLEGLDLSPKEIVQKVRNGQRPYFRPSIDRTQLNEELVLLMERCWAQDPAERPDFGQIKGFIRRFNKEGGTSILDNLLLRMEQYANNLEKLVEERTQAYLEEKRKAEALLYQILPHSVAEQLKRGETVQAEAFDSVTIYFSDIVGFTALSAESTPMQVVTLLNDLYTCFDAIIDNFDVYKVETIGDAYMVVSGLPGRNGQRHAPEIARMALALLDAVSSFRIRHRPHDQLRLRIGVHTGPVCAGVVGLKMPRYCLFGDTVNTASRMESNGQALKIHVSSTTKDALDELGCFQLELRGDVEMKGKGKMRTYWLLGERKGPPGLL
Chain of N-terminal Xaa-Pro-Lys N-methyltransferase 1 (Homo sapiens) (Q9BV86 whole entry, looked up): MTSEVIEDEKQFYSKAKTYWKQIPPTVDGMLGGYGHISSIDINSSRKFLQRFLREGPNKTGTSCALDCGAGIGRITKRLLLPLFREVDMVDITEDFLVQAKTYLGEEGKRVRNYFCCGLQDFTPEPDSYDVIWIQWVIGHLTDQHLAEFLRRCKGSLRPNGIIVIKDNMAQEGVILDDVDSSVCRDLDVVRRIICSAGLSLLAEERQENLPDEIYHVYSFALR
Chain of Atrial natriuretic peptide receptor 1 (Homo sapiens) (P16066 whole entry, looked up): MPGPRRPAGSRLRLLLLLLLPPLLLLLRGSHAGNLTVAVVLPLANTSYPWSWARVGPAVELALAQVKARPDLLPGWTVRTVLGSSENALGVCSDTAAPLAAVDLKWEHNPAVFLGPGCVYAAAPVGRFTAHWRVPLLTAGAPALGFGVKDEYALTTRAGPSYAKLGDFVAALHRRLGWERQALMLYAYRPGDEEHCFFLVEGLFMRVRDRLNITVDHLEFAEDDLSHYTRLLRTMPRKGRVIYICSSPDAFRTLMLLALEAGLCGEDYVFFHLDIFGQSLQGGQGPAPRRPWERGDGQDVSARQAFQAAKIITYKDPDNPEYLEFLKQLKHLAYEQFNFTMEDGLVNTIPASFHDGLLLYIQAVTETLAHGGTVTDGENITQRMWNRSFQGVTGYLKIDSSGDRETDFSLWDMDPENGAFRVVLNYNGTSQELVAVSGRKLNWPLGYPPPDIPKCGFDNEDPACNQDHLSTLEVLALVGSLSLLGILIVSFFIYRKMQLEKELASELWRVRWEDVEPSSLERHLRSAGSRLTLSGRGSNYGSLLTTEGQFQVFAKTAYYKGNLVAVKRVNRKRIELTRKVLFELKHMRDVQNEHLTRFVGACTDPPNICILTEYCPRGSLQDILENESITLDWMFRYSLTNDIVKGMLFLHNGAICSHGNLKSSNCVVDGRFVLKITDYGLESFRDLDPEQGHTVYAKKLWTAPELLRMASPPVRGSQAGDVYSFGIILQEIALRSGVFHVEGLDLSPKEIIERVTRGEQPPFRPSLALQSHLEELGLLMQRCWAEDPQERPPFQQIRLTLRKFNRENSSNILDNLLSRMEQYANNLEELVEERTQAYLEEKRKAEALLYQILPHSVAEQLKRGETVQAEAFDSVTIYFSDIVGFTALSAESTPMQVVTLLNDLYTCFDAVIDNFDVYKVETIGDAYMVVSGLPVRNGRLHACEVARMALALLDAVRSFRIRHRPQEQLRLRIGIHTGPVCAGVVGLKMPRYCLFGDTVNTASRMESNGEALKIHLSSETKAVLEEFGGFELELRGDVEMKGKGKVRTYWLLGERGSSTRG
Chain of Parathyroid hormone/parathyroid hormone-related peptide receptor (Homo sapiens) (Q03431 whole entry, looked up): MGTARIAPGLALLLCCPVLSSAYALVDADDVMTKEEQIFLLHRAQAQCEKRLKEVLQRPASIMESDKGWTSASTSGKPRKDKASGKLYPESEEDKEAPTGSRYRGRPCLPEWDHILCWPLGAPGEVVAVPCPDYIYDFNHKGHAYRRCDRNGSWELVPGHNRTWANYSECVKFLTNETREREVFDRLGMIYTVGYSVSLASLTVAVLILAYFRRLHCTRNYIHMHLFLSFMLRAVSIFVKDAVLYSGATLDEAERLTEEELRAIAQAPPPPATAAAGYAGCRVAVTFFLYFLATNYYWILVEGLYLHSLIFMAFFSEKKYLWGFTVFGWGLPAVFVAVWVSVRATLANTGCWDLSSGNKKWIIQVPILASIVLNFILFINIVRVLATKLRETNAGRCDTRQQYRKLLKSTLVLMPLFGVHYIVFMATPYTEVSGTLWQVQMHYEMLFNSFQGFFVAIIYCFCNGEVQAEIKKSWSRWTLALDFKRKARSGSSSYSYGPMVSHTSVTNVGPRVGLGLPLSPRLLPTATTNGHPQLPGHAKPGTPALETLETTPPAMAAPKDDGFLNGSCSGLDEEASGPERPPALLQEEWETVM
Chain of Furin (Homo sapiens) (P09958 whole entry, looked up): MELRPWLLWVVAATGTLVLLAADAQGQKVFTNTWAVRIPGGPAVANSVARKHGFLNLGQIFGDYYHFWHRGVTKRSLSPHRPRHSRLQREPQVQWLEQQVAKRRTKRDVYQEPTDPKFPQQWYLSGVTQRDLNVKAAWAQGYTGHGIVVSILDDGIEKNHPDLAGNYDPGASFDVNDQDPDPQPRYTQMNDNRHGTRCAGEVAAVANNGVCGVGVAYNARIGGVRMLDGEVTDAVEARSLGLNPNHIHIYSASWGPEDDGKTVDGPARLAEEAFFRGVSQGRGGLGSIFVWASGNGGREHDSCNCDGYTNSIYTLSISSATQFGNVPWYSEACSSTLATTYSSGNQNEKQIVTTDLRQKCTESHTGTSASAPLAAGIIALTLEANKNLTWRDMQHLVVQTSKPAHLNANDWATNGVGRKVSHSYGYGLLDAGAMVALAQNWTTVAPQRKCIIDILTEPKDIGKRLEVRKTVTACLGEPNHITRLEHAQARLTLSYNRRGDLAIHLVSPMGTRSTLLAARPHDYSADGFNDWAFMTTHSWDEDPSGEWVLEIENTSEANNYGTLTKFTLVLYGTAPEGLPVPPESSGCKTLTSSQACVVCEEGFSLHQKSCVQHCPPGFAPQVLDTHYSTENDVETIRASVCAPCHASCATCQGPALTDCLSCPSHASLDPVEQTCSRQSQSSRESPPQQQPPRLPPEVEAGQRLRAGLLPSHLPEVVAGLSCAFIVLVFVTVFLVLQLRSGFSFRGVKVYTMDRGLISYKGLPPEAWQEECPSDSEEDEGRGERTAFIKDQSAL

For `Cc1cc2c(cc1Cl)N(C(=O)Nc1ccnc3ccccc13)CC2`, the Potency entry in [1], in [2], in [3], in [4], in assay [5] and in [7] was “inactive” each time. In addition, the Potency entry in assay [8], in [9] and in assay [10] was “inactive” in each case. In addition, the result in [6] was inactive.

For `[N-]=[N+]=Nc1ccc(C(=O)CSC[C@H](NC(=O)CC[C@H](N)C(=O)O)C(=O)NCC(=O)O)cc1`, the Potency entry in [1], in [2], in [3], in assay [4], in [5] and in [11] was “inactive” throughout. The Potency entry in [7], in [8] and in assay [9] was “inactive” each time. Also, the result in assay [6] was inactive. In addition, the Potency in assay [10] was 7.52 µM (active).

In the case of `Nc1ccc(-c2ccc3ccccc3n2)cc1`, the Potency was 7.08 µM (active) in assay [1]; 7.08 µM (active) in assay [2]; 14.7 µM (active) in [3]; 16.5 µM (active) in [4]; 39.8 µM (active) in assay [9]; 23.8 µM (active) in assay [10]. Also, the Potency result (in assay [5]; in [11]; in assay [7]; in assay [8]; in the assay with Furin (Homo sapiens); in assay [12]) was “inactive” throughout. Also, in [13], the Potency entry was “inactive”.

As to `CCCn1c(=O)c2[nH]c(C3CCCC3)nc2n(CCC)c1=O`, the Potency result in assay [1], in assay [2], in assay [3], in [4], in assay [5] and in assay [11] was “inactive” in each case. For the same molecule, the Potency result in assay [7], in assay [8], in assay [9] and in assay [10] was “inactive” each time. Further, the result in assay [6] was inactive.

For the molecule `NC(Cc1cccc(-c2ccccc2CP(=O)(O)O)c1)C(=O)O` (stereo not drawn), the Potency result in assay [1], in [2], in [3], in assay [4], in assay [5] and in assay [11] was “inactive” throughout. Besides, the Potency result in assay [7], in assay [8], in [9] and in assay [10] was “inactive” in each case. Also, in [6], the result was inactive.

Regarding `C[C@@]1(C2CCCC2)Cc2cc(OCC(=O)O)c(Cl)c(Cl)c2C1=O`, the Potency result in assay [1], in [2], in [14], in assay [4], in [5] and in [11] was “inactive” each time. In addition, the Potency entry in assay [7], in assay [8], in assay [9] and in assay [10] was “inactive” throughout. Further, the result in assay [6] was inactive.

Take `CC(/C=C/c1cccc(Oc2ccc(F)cc2)c1)N(O)C(N)=O` (stereo not drawn): the Potency entry in assay [1], in assay [2], in [14], in assay [4], in assay [5] and in assay [11] was “inactive” each time. Further, the Potency result in [7], in [8], in assay [9] and in assay [10] was “inactive” each time. For the same molecule, the outcome in assay [6] was inactive.

As to `CCCCOC(=O)NS(=O)(=O)c1sc(CC(C)C)cc1-c1ccc(Cn2c(CC)nc3c(C)cc(C)nc32)cc1`, the Potency result in assay [1], in assay [2], in assay [14], in assay [4], in [11] and in [7] was “inactive” throughout. Further, the Potency result in [8], in assay [9] and in assay [10] was “inactive” each time. In addition, the result in assay [6] was inactive.
